Experimental findings from PubChem BioAssay (NCI) are described below.

SMILES strings stand for the structures. The panel holds about 79,000 compounds, 15% with a hit somewhere; the sample as a whole holds those more often. A number with no mark means an inactive call. Calls of active or inactive are those of the source. Cut-off read from the data, not from the text of the source: active = growth inhibition above about 70%; inactive = the rest. Where a SMILES comes first, the peptide text is derived from it. [ ]: non-standard residue; d: D form. The star is where a group is joined. ξ: configuration not given here. Cbz = O=C(OCc1ccccc1)*; ξNva = CCCC(N)C(=O)O

The assay can be described thus: NCI Yeast Anticancer Drug Screen. Data for the mlh1 rad18 strain (AID 175). The conditions noted are these: S. cerevisiae mlh1 rad18 strain growth inhibition; at 50.0 µM; stronger effect = higher value. In short, it runs like this: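 Steps: expose repair-defective yeast to compound; measure growth; express inhibition against vehicle-treated controls.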
`Cn1nc(Br)c(=O)n(C)c1=O`: the growth inhibition is -10.4%. With `O=C(O)[C@H](c1ccccc1)[C@@H](C(=O)O)c1ccccc1`, the growth inhibition is -1.4%.

On to `O=[N+]([O-])/C(C(Cl)=C(Cl)Cl)=C(/Cl)Sc1ccccc1`, for which the growth inhibition was 91.4% (active). Take `CSCSCC(CO)NC(=O)/C=C\c1ccccc1` (stereo not given): the growth inhibition is 3.5%.

With `COc1cc([C@@H]2c3cc4c(cc3[C@](C)(O)[C@H]3COC(=O)[C@H]23)OCO4)cc(OC)c1OC`, the growth inhibition is 11%. Regarding `CCN(CC)C(=O)CCC1(C)OCCO1`, the growth inhibition was 6.45%.

For the compound `CCCCCC(=O)OCCCCCO`, the growth inhibition was -4.7%. `CC(=O)OCC(OC(C)=O)C(OC(C)=O)C(OC(C)=O)C(OC(C)=O)C(C=O)OC(C)=O` (stereo not given): the growth inhibition is -7.95%. The result for `COCCOC(=O)c1ccc(C(N)=NC2CCCCC2)cc1` reads -0.7%; that for `CCCCCCCSc1nc2ccc(N=Cc3ccccc3O)cc2s1`, -24.4%. Under `CN(C)C1C(CO)C(CO)C1(C)C` (stereo not given) stands -7.55%; under `CSCCCC(N)=O`, 3.9%.

In the case of `C/C(=N/Nc1ccc([N+](=O)[O-])cc1[N+](=O)[O-])C1=CCCCC1`, the growth inhibition was -4.85%.

As to `CCCNC(=O)c1ccccc1O`, the growth inhibition is 7.45%.

Consider `Cc1cc2c(C(C)C)c(O)c(O)c(C=Nc3ccc4ccccc4c3)c2c(O)c1-c1c(C)cc2c(C(C)C)c(O)c(O)c(C=Nc3ccc4ccccc4c3)c2c1O`, for which the growth inhibition was 1.2%.

As to `C/C(=N\Nc1ccc([N+](=O)[O-])cc1)C(=O)N(C)Nc1ccccc1`, the growth inhibition is -5.4%.

As for `CNC(=O)OCc1nc(SC(C)C)n(C)c1COC(=O)NC`, the growth inhibition is -28.1%. Consider `C=C(CO)[C@H]1Oc2ccc(C(C)=O)cc2[C@@H]1O`, for which the growth inhibition is -12.5%. In the case of `c1ccc2c(c1)CCC(C1=NC3CCCCC3N1)=N2` (stereo not given), the growth inhibition is 1.85%.

Regarding `CC(C)NC(=O)/C=C/C(=O)O`, the growth inhibition is -9.1%.

`COc1cc(OC)c(C2CC(C)(O)Oc3cc4c(cc32)OCO4)c(OC)c1` (stereo not given): the growth inhibition was 11.8%. With `CC1N=C(c2ccccc2)SC1C` (stereo not given), the growth inhibition is -38.3%. On to `COc1cc2ccnc(C#N)c2cc1OCc1ccccc1`, for which the growth inhibition was -31.3%. The result for `O=C1c2c(Cl)cccc2C(c2ccccc2)c2cccc(Cl)c21` reads 23.2%. Under `CCCC(=O)OC1C(CO)OC(n2cc(F)c(=O)[nH]c2=O)C1F` (stereo not given) stands -17.8%.

Take `CC(=N\N)/C(C)=N/N=C(C)/C(C)=N/N=C(C)/C(C)=N/N=C(C)/C(C)=N/N`: the growth inhibition is -14.4%. Under `N#CCCN(CCC#N)c1ccc(/C=C2\N=C(c3cc([N+](=O)[O-])ccc3Cl)N(S(=O)(=O)c3ccccc3)C2=O)cc1` stands 28.1%; under `Cc1cnc(N/N=C/c2c(CO)cnc(C)c2O)s1`, 23.6%; under `NC(=O)/C(=N/O)c1ccccc1`, -7.6%.

On to `CCCC(NC(=O)CNC(=O)OCc1ccccc1)C(=O)O` (stereo not drawn) (Cbz-Gly-[ξNva]-OH), for which the growth inhibition was 3.95%. `CC(=O)ON(C(=O)c1ccccc1)c1ccccc1`: the growth inhibition is 12.1%.

In the case of `O=C1OCC2=C1C(c1ccc3c(c1)OCO3)c1cc3c(cc1O2)OCO3` (stereo not given), the growth inhibition is -16.6%.

Turning to `c1ccc(OB(Oc2ccccc2)Oc2ccccc2)cc1`, the growth inhibition is -6.7%. Under `O=C(O)c1ccccc1NCn1c(=S)sc2ccccc21` stands 53.9%; under `CN=S(=O)(OC/C=C/COS(=O)(=NC)c1ccc(C)cc1)c1ccc(C)cc1` (stereo not given), -26.3%. Regarding `Nc1ccc2c(c1)C(=O)c1cc(C(=O)O)ccc1-2`, the growth inhibition is -10.1%. Under `NC(=S)N1CCCC1` stands 19.3%. Take `Oc1c(Cl)cc(Cl)cc1C1N2CCCCC2C2c3cccn3-c3ccccc3N21` (stereo not given): the growth inhibition was -30.6%. Regarding `O=C(c1ccccc1)C1C(/C=C/c2ccccc2)C(C(=O)c2ccccc2)C1/C=C/c1ccccc1` (stereo not given), the growth inhibition is 3.25%.

`COc1ccc(/C=N\O[Si](C)(C)C(C)(C)C)cc1O[Si](C)(C)C(C)(C)C`: the growth inhibition was 15.8%.
